The results in this text go back to the supplement of paper PMC4840960.

Experiment [1] relates to E18 rat cortical neuron-glia co-culture. Briefly: fiber score / MBP score (myelination specific beyond OL differentiation) (ratio); higher = more myelination-specific MBP alignment. To be noted: treatment time: 8 days (DIV5-DIV13). In outline: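 Library compounds were applied at 1 or 5 µM in myelination medium, DIV5 to DIV13, to primary E18 rat cortical co-cultures grown at 20,000 cells/well in 96-well plates. After 4 % paraformaldehyde fixation and MBP/Olig2/DAPI immunostaining, four 10X fields per well in duplicate wells were scored. Each value is continuous MBP fiber length per Olig2+ nucleus divided by thresholded MBP area × intensity per Olig2+ nucleus.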

The test system is the same in experiment [2]. Briefly: myelination (MBP fiber length per Olig2+ nucleus), % of 1 µM DAPT response (DMSO = 0) (% of DAPT); higher = more myelination, active = 50 or more. To be noted: treatment time: 8 days (DIV5-DIV13). Put shortly:
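Library compounds at 1 or 5 µM in myelination medium were applied from DIV5 to DIV13 to papain-dissociated E18 rat cortical co-cultures seeded at 20,000 cells/well on poly-d-lysine/laminin 96-well plates. Fixed cells (4 % paraformaldehyde) were immunostained for MBP and Olig2 with DAPI, and four 10X fields were analysed in each duplicate well. Continuous straight MBP fiber length per Olig2+ nucleus was set to 0 for 0.1 % DMSO and to 100 for a 1 µM positive control.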

Each structure is given as a SMILES string. Structures can show the parent of a compound that is named as a salt. ± gives the standard deviation of the averaged measurements.

Take `CN(C)[C@@H]1C(O)=C(C(=O)NCN2CCCC2)C(=O)[C@@]2(O)C(O)=C3C(=O)c4c(O)cccc4[C@@](C)(O)[C@H]3C[C@@H]12` [Rolitetracycline]: the “fiber score / MBP score” value in experiment [1] (1 µM) was determined as 0.779; in experiment [1] (5 µM), 0.832. Further, the myelination in experiment [2] (1 µM) was -9.77 (inactive); in experiment [2] (5 µM) it was -5.55 (inactive).
For `CCCC1O[C@@H]2C[C@H]3[C@@H]4CCC5=CC(=O)C=C[C@]5(C)[C@H]4[C@@H](O)C[C@]3(C)[C@]2(C(=O)CO)O1` (stereo partly specified) [Budesonide], the figures for the “fiber score / MBP score” value in experiment [1] (1 µM) and in experiment [1] (5 µM) were 0.86 and 0.762, respectively. Besides, the myelination in experiment [2] (1 µM) is 3.65 (inactive); in experiment [2] (5 µM), -18.8 (inactive).
Turning to `C[C@]12CC[C@@H]3c4ccc(O)cc4CC[C@H]3[C@@H]1CC[C@@H]2O` [Estradiol], the “fiber score / MBP score” value came to 0.747 in experiment [1] (1 µM) and 0.62 in experiment [1] (5 µM). The myelination in experiment [2] (1 µM) is -24.6 (inactive); in experiment [2] (5 µM) it was -35.3 (inactive).
As to `CC1=C(/C=C/C(C)=C/C=C/C(C)=C\C(=O)O)C(C)(C)CCC1` [Isotretinoin], the “fiber score / MBP score” value in experiment [1] (1 µM) was 0.294; in experiment [1] (5 µM) it was 0.414. The myelination is -16.1 (inactive) in experiment [2] (1 µM) and -11.8 (inactive) in experiment [2] (5 µM).
Consider `OC[C@H]1O[C@@H](Oc2cc(O)cc(/C=C/c3ccc(O)cc3)c2)[C@H](O)[C@@H](O)[C@@H]1O` [Polydatin], for which the “fiber score / MBP score” value was found to be 0.578 in experiment [1] (1 µM) and 0.769 in experiment [1] (5 µM). Further, the myelination in experiment [2] (1 µM) was -20.3 (inactive); in experiment [2] (5 µM), -3.53 (inactive).
With `O=c1cnn([C@@H]2O[C@H](CO)[C@@H](O)[C@H]2O)c(=O)[nH]1` [Azauridine], the figures for the “fiber score / MBP score” value in experiment [1] (1 µM) and in experiment [1] (5 µM) were 0.944 and 0.453, respectively. Further, the myelination in experiment [2] (1 µM) was -6.45 (inactive); in experiment [2] (5 µM), -26.1 (inactive).
Taken in the same sequence, the figures for `CC1(C)O[C@@H]2C[C@H]3[C@@H]4C[C@H](F)C5=CC(=O)C=C[C@]5(C)[C@@]4(F)[C@@H](O)C[C@]3(C)[C@]2(C(=O)CO)O1` [Fluocinolone Acetonide] were 1.4, 0.825, 22.3 (inactive) and 6.47 (inactive).
Taken in the same sequence, the figures for `CC(COc1ccccc1)NC(C)C(O)c1ccc(O)cc1` (stereo unspecified) [Isoxsuprine] were 0.798, 0.841, -4.41 (inactive) and -2.46 (inactive).
For `Clc1ccccc1CN1CCc2sccc2C1` [Ticlopidine], in that order: 0.477, 0.662, -18.3 (inactive) and -14.2 (inactive).
Consider `CCN(CC)CCOC(=O)c1ccc(N)cc1` [Procaine], for which the “fiber score / MBP score” value in experiment [1] (1 µM) worked out at 1.09; in experiment [1] (5 µM), 1.47. In addition, the myelination was 6.68 (inactive) in experiment [2] (1 µM) and 23.1 (inactive) in experiment [2] (5 µM).
With `Cc1ccccc1C(OCCN(C)C)c1ccccc1` (stereo unspecified) [Orphenadrine], the “fiber score / MBP score” value is 0.693 ± 0.21 in experiment [1] (1 µM) and 0.896 ± 0.071 in experiment [1] (5 µM). Moreover, the values for the myelination in experiment [2] (1 µM) and in experiment [2] (5 µM) were -7.59 (inactive) and -2.71 (inactive), respectively.
Turning to `CCc1nc(N)nc(N)c1-c1ccc(Cl)cc1` [Pyrimethamine], the results for the “fiber score / MBP score” value in experiment [1] (1 µM) and in experiment [1] (5 µM) were 1.86 and 2.19, respectively. Further, the myelination is 398 (active) in experiment [2] (1 µM) and 655 (active) in experiment [2] (5 µM).
Turning to `CCC(C)(C)C(=O)O[C@H]1C[C@@H](C)C=C2C=C[C@H](C)[C@H](CC[C@@H]3C[C@@H](O)CC(=O)O3)[C@H]21` [Simvastatin], the “fiber score / MBP score” value in experiment [1] (1 µM) came to 1.17; in experiment [1] (5 µM), 3.15. For the same molecule, the myelination in experiment [2] (1 µM) is -17.5 (inactive); in experiment [2] (5 µM), 30 (inactive).
Taken in the same sequence, the figures for `N#Cc1ccc(C(c2ccc(C#N)cc2)n2cncn2)cc1` [letrozole] were 0.937, 1.09, -16.4 (inactive) and 2.49 (inactive).
Taken in the same sequence, the figures for `CCC1=C[C@@H]2CN(C1)Cc1c([nH]c3ccccc13)[C@@](C(=O)OC)(c1cc3c(cc1OC)N(C)[C@H]1[C@@](O)(C(=O)OC)[C@H](OC(C)=O)[C@]4(CC)C=CCN5CC[C@]31[C@@H]54)C2` [Vinorelbine] were 0.944, 0.453, -6.45 (inactive) and -26.1 (inactive).
On to `CC(C)(C)NCC(O)c1ccc(O)c(CO)c1` (stereo unspecified) [Albuterol], for which the figures for the “fiber score / MBP score” value in experiment [1] (1 µM) and in experiment [1] (5 µM) were 0.654 and 0.789, respectively. For the same molecule, the myelination in experiment [2] (1 µM) was -29.6 (inactive); in experiment [2] (5 µM), -17.3 (inactive).
For `Clc1cccc(Cl)c1NC1=NCCN1` [Clonidine hydrochloride], in that order: 0.735, 0.879, -10.4 (inactive) and -5.88 (inactive).
For `CC(C)NCC(O)c1cc(O)cc(O)c1` (stereo unspecified) [Metaproterenol], in that order: 0.313, 0.371, -16.5 (inactive) and -14.3 (inactive).
Regarding `COc1cc(NC(C)CCCN)c2ncccc2c1` (stereo unspecified) [Primaquine], the “fiber score / MBP score” value in experiment [1] (1 µM) was 0.815; in experiment [1] (5 µM) it was 0.985. Moreover, the myelination in experiment [2] (1 µM) was -0.112 (inactive); in experiment [2] (5 µM) it was 11.1 (inactive).
